ERAP1 HTS inh = inhibitors of human ERAP1 aminopeptidase. Q9NZ08. recombinant ERAP1, Leu-AMC fluorescence, 60 min. inhibition, % at 10.7 µM. 340,000 compounds, 0.15% hits. AID 652197;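 active means mean replicate inhibition of at least 30%, or all replicates individually reaching that 30% level; inactive means mean below 30% and not every replicate reaching it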;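 further: 0% = neutral control wells and 100% = L-leucinethiol positive control wells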
ERp5 inh = inhibitors of human ERp5; Q15084; ERp5 insulin aggregation, absorbance 650 nm, 90 min; inhibition, % at 9.99 µM; 350,000 compounds, 0.05% hits;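 active means mean replicate inhibition above about 25%, with every replicate also reaching it, limit read from the data, passing the limit was not always enough; inconclusive means only one of those two criteria met; inactive means neither criterion met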
Target sequence (Q15084 whole entry, looked up): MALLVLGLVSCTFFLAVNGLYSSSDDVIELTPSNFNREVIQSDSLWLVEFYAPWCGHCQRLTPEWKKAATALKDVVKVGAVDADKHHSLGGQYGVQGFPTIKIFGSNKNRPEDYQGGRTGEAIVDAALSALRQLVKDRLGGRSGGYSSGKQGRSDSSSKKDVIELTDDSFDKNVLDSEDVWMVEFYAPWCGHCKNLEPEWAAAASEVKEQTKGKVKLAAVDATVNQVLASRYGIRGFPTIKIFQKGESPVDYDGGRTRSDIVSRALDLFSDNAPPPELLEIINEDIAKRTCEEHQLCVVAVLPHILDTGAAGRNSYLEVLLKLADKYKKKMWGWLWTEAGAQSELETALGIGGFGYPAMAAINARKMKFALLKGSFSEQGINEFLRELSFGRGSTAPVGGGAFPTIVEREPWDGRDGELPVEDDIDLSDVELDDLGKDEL
HDAC3 inh = inhibitors of human histone deacetylase 3. O15379. recombinant HDAC3, fluorogenic peptide/trypsin coupled, fluorescence. inhibition, % at 8.3 µM. 320,000 compounds, 0.15% hits; in the data active means inhibition above about 26%, passing the limit was not always enough; inconclusive means no clear call, values can overlap the other calls
SIRT5 inh = sirtuin-5 (human) deacylase inhibition; Q9NXA8; Purified SirT5, succinyl-peptide AMC, trypsin-coupled fluorescence; inhibition, % at 15 µM; 330,000 compounds, 1.1% hits; in the data active means inhibition above about 15%; inconclusive means no clear call, values can overlap the other calls
PDI inh = PDI (human) enzyme inhibition; P07237; PDI insulin aggregation turbidity, A650, 90 min; inhibition, % at 10 µM; 350,000 compounds, 0.052% hits;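 active means mean inhibition across replicates of 30% or more, whatever share of single replicates reach that level; inconclusive means mean inhibition below 30% while every single replicate reaches 30%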
* = called active by the depositor. Shown is part of a subset that was picked to be rich in hits.

Results for COc1ccc(-c2ccc([C@H]3[C@H](CO)N4CCCCN(C(=O)c5ccc6c(c5)OCO6)C[C@@H]34)cc2)cc1 ?
ERAP1 HTS inh: -1.9; ERp5 inh: 0.3; SIRT5 inh: -1.0

What do the screens show for `CCNC(=O)Nc1ccc2c(c1)C(=O)N(C)[C@H]1CC[C@@H](CC(=O)NCc3ccccc3F)O[C@@H]1CO2`?
ERAP1 HTS inh: -3.4; ERp5 inh: 1.1; SIRT5 inh: 0.2

How did O=C(c1ccc2c(c1)OCO2)N1CC(=O)N2[C@H](CO)[C@H](c3ccc(C#CCC4CCCC4)cc3)[C@@H]2C1 do in these assays?
ERAP1 HTS inh: -3.8; ERp5 inh: -2.7; SIRT5 inh: 25.7*

Results for CC1(C)CC(N2CCCC2)=CC(=[N+]2CCCCC2)C1 ?
ERAP1 HTS inh: 15.3; ERp5 inh: 1.6; HDAC3 inh: 11.5; SIRT5 inh: 2.0; PDI inh: -18.5

How did O=c1[nH]c(=O)c2[nH]c(=S)n(-c3ccccc3)c2[nH]1 do in these assays?
ERAP1 HTS inh: 36.9*; ERp5 inh: -1.8; SIRT5 inh: -5.6; PDI inh: 10.0

What do the screens show for `O=C(O)CCCN1C(=O)/C(=C/C=C/c2ccco2)SC1=S`?
ERAP1 HTS inh: 11.6; ERp5 inh: 11.8; HDAC3 inh: -1.5; SIRT5 inh: 32.4*; PDI inh: 6.9

How did C[C@@H]1CCCCO[C@@H](CN(C)S(=O)(=O)c2ccccc2)[C@H](C)CN([C@H](C)CO)C(=O)c2cc(NS(=O)(=O)c3ccc(Cl)cc3)ccc2O1 do in these assays?
ERAP1 HTS inh: 5.5; ERp5 inh: -4.1; SIRT5 inh: 14.4

How did C[C@H](CO)N1C[C@H](C)[C@H](CN(C)Cc2ccccc2)Oc2c(NC(=O)c3nc4ccccc4s3)cccc2C1=O do in these assays?
ERAP1 HTS inh: -1.3; ERp5 inh: -8.3; SIRT5 inh: 1.3

What do the screens show for `CO[C@@H](CN(C)C(=O)c1ccc2c(c1)OCO2)[C@H](C)CN([C@H](C)CO)S(=O)(=O)c1ccc(C)cc1`?
ERAP1 HTS inh: 2.0; ERp5 inh: -1.7; SIRT5 inh: -0.1

How did C[C@@H]1CCCCO[C@H](CN(C)Cc2ccc(C(F)(F)F)cc2)[C@H](C)CN([C@H](C)CO)C(=O)c2cc(NC(=O)c3ccncc3)ccc2O1 do in these assays?
ERAP1 HTS inh: -2.3; ERp5 inh: 3.0; SIRT5 inh: 20.3*

Results for CCN1C[C@@H]2[C@@H]3C(=O)N(Cc4ccccc4)C(=O)[C@@H]3[C@](Cc3ccccc3)(C1=O)N2C(=O)c1ccc(C)cc1 ?
ERAP1 HTS inh: -1.5; ERp5 inh: -0.4; SIRT5 inh: 16.8*; PDI inh: -4.0

How did COc1ccccc1C1CC(=O)Oc2cc(C)c(Br)c(C)c21 (stereo not drawn) do in these assays?
ERAP1 HTS inh: 0.6; ERp5 inh: -3.7; SIRT5 inh: 34.8*; PDI inh: -2.7

Results for Cc1noc(C)c1S(=O)(=O)Nc1ccc2c(c1)C(=O)N([C@@H](C)CO)C[C@@H](C)[C@@H](CN(C)Cc1ccc(Cl)c(Cl)c1)OCCCC[C@@H](C)O2 ?
ERAP1 HTS inh: -1.3; ERp5 inh: -6.4; SIRT5 inh: 17.0*

How did CC(C)(C)S(=O)N1Cc2cc(=O)n(Cc3ccccc3)c(CCO)c2[C@H]1CCO (stereo partly drawn) do in these assays?
ERAP1 HTS inh: 1.9; ERp5 inh: 2.1; SIRT5 inh: 26.0*; PDI inh: 1.5

What do the screens show for `C[C@@H]1CN([C@@H](C)CO)C(=O)Cc2cc(NS(=O)(=O)c3ccc(F)cc3)ccc2O[C@H]1CN(C)CC1CCCCC1`?
ERAP1 HTS inh: 1.5; ERp5 inh: 3.2; SIRT5 inh: 16.4*

What do the screens show for `N#C[C@H]1[C@@H](c2ccccc2-c2ccccc2)[C@@H](CO)N1c1ncc(-c2ccccc2)s1`?
ERAP1 HTS inh: 0.0; ERp5 inh: 1.1; SIRT5 inh: 24.0*

How did Cc1cc(C)n2nc(C(=O)OCC(=O)N(C)C3CCS(=O)(=O)C3)nc2n1 (stereo not drawn) do in these assays?
ERAP1 HTS inh: 0.0; ERp5 inh: -0.6; HDAC3 inh: -0.6; SIRT5 inh: -1.0; PDI inh: -0.3

Results for CCOC(=O)Cc1csc(NC(=O)Cn2cnc3c2c(=O)n(C)c(=O)n3C)n1 ?
ERAP1 HTS inh: -0.4; ERp5 inh: 1.6; HDAC3 inh: 2.0; SIRT5 inh: 25.3*; PDI inh: 9.5

What do the screens show for `CC(C)CC#Cc1ccc2c(c1)O[C@@H](CN(C)C(=O)CC1CC1)[C@@H](C)CN([C@H](C)CO)S2(=O)=O`?
ERAP1 HTS inh: 1.7; ERp5 inh: -0.4; SIRT5 inh: 24.9*

Results for COCC(=O)N(C)C[C@H]1Oc2cc(C#CC(C)(C)O)ccc2S(=O)(=O)N([C@@H](C)CO)C[C@H]1C ?
ERAP1 HTS inh: -0.7; ERp5 inh: 68.2*; SIRT5 inh: -3.0

Results for COc1cc(/C=N/n2cnnc2)ccc1OC(=O)c1ccco1 ?
ERAP1 HTS inh: -0.1; ERp5 inh: -1.9; HDAC3 inh: 27.3*; SIRT5 inh: 4.5; PDI inh: -3.2
